Assay results as given in PubChem BioAssay AID1220 (Sanford-Burnham Center for Chemical Genomics, 2008).
Screen size: about 190,000 compounds; about 1,300 (0.68%) were called active. Cut-off read from the data, not from the text of the source: active = inhibition above about 50%; inactive = the rest. The full list was thinned out, with actives kept by preference.

What follows are compounds tested against Mannose-6-phosphate isomerase (Homo sapiens) (UniProt P34949) (assay: human PMI inhibitors, high substrate, primary screen, biochemical, fluorescence intensity, high mannose 6-phosphate (AID 1220)). Details: recombinant PMI enzyme, coupled fluorescence intensity; at 20 µM; active compounds read high.
Mannose-6-phosphate isomerase (Homo sapiens), sequence (P34949 whole entry, looked up): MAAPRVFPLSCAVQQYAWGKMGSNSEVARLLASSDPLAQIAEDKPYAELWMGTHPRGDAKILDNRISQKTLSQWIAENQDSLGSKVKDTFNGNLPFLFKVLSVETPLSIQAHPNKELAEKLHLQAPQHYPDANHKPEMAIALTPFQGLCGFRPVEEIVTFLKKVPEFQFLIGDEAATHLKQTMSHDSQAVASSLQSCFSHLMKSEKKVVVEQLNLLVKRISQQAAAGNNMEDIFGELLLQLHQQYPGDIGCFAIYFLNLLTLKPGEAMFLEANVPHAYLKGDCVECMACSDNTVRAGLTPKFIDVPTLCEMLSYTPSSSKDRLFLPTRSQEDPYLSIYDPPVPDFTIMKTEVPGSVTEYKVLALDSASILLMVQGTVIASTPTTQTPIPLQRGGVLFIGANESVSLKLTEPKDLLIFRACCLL

SMILES | inhibition
Cc1ccccc1NC(=S)NCc1ccc(Cl)cc1 | 9.2% (inactive)
COc1ccccc1NC(C)=O | 9.5% (inactive)
Nn1cnnc1N/N=C/c1cc([N+](=O)[O-])c(Cl)cc1Cl | -35.2% (inactive)
N#CC1=C(N)N(c2ccccc2)C2=C(C(=O)CCC2)C1c1ccsc1 (stereo unspecified) | 27.6% (inactive)
Cc1ccc(NC2c3ncccc3C(=O)N2c2ccccc2C)cc1C (stereo unspecified) | -17.7% (inactive)
S=C(Nc1cccc2ccccc12)N1CCN(c2ncccn2)CC1 | 33.6% (inactive)
CN(C)S(=O)(=O)c1cccc2c1C(=O)c1ccccc1C2=O | 21% (inactive)
COc1cc(/C=C(/C#N)c2nc3ccccc3[nH]2)ccc1Oc1ncccc1[N+](=O)[O-] | 11.5% (inactive)
O=C(NCC(F)(F)F)Nc1ccccn1 | -4.8% (inactive)
Cc1ccc(N=Cc2c(O)[nH]c3ccccc23)c([N+](=O)[O-])c1 | -4.1% (inactive)
O=C(N/N=C\c1cccc([N+](=O)[O-])c1O)C1COc2ccccc2O1 (stereo unspecified) | -15.4% (inactive)
OCc1ccccc1N=c1ssnc1Cl | 43.7% (inactive)
O=c1[nH]c(=O)c2nc3c4ccccc4c4ccccc4c3nc2[nH]1 | 11.6% (inactive)
CN(C)CCCN(C(=O)CCc1ccccc1)c1nc2c(F)cccc2s1 | 4% (inactive)
COc1ccc(NC(=O)c2ccco2)cc1S(=O)(=O)N1CCOCC1 | -7.3% (inactive)
COC(=O)C1=C(C)OC(N)=C(C#N)C1c1ccco1 (stereo unspecified) | 2.9% (inactive)
Nc1nc(-c2ccccc2)c(-c2ccccc2)s1 | -7.6% (inactive)
Cc1ccc(-c2nc3c(c(=O)c4ccccc4n3C)c(=O)n2-c2ccccc2)cc1 | 0.4% (inactive)
Cc1cccc(NC(=O)Cn2nnc(-c3ccc(CN4CCCC4)cc3)n2)c1C | 0.5% (inactive)
Cc1ccccc1N=Cc1c(O)n(-c2nccs2)c(=O)c2ccccc12 | 16.2% (inactive)
COc1ccc2nc(S(=O)Cc3ncc(C)c(OC)c3C)[nH]c2c1 (stereo unspecified) | 50% (active)
COc1cc(O)c(NC(C)=O)c2nonc12 | 62.4% (active)
CON1C(=O)C(=O)N(OC)C(C)(C)C1(C)C | 44.6% (inactive)
Cc1ccccc1NC(=S)NC12CN3CN(CN(C3)C1)C2 | 1.3% (inactive)

SMILES | inhibition
Cc1[nH][nH]c(=O)c1C(c1c(C)[nH][nH]c1=O)c1cn(Cc2cccc3ccccc23)c2ccccc12 | 56% (active)
C/C(CC(=O)Nc1cccc(Cl)c1Cl)=N\NC(=O)c1ccccc1N | 3.3% (inactive)
O=C(NC(=S)NCCCN1CCOCC1)c1cccc2ccccc12 | 1% (inactive)
Clc1cccc(-c2ccc(C=Nc3ccc(N4CCOCC4)cc3)o2)c1 | 33.8% (inactive)
C=CCn1c(NS(=O)(=O)c2ccccc2)c(S(=O)(=O)c2ccc(C)cc2)c2nc3ccccc3nc21 | 52.4% (active)
CN=c1scc(-c2ccccc2F)n1/N=C/c1ccc[nH]1 | -2.3% (inactive)
Nc1ccccc1C(=O)N1CCCC1 | 8.2% (inactive)
CCOc1ccc(C(Nc2cccnc2)c2cc(Cl)c3cccnc3c2O)cc1 (stereo unspecified) | 66% (active)
CC1CCN(C(=S)Nc2ccc(F)cc2)CC1 | -10.5% (inactive)
COCCNC(=O)/C(C#N)=C/c1ccc(-c2ccc(OC)cc2[N+](=O)[O-])o1 | 42.2% (inactive)
CCn1c(Cc2ccccc2)nnc1SCC(=O)c1cccc([N+](=O)[O-])c1 | 5.6% (inactive)
Cc1cc(-c2ccccc2)nc(N(C)N)c1S(C)(=O)=O | -2.2% (inactive)
CC(=O)N1CCC(N(CCN2CCOCC2)C(=S)Nc2cccc(C)c2)CC1 | -11.5% (inactive)
COc1cccc(C2CC(c3ccc(C(C)C)cc3)n3nc(N)nc3N2)c1 (stereo unspecified) | 11.2% (inactive)
COC(=O)c1ccc(C(=O)Nc2ccc(N)cc2N)cc1 | 50.3% (active)
Cc1ccc(C(=O)COC(=O)c2c(C)cc(=O)oc2C)cc1[N+](=O)[O-] | 58.1% (active)
CCOc1ccccc1NC(=O)Cn1nnc(-c2ccc(OCC)c(OCC)c2)n1 | -1.1% (inactive)
O=C(Cc1ccccc1F)NCC(c1ccco1)N1CCCCC1 (stereo unspecified) | -5.8% (inactive)
CCCc1nc2c(=O)[nH]c3ccccc3c2o1 | -0.9% (inactive)
CN1CCN(Cc2c(O)ccc3c(-c4ccccc4)cc(=O)oc23)CC1 | 1.7% (inactive)
CCCSc1nc2c3c(sc2c(=O)[nH]1)CC(C)(CC)OC3 (stereo unspecified) | 4.6% (inactive)
CCCCc1cc2c(c(NC(=O)CC)n1)c(=O)oc1ccccc12 | -0.5% (inactive)
Cc1cc(=O)oc2c(CN(CC(C)C)CC(C)C)c(O)ccc12 | -3.3% (inactive)
CCOC(=O)C1=C2c3ccc4ccccc4c3CC(C)(C)N2C(=O)C1=O | 27.6% (inactive)

SMILES | inhibition
Cn1c(=O)c2cc(S(=O)(=O)NC(C(=O)Nc3cccc(F)c3)c3ccccc3)ccc2n(C)c1=O (stereo unspecified) | 1.9% (inactive)
Nc1cc(N2CCCC2)c(Cl)cc1[N+](=O)[O-] | 25.9% (inactive)
COCCn1c(N)c(C(=O)OCc2ccccc2)c2nc3ccccc3nc21 | 49.4% (inactive)
CC(C)c1ccc(-n2nc3ccc(N)cc3n2)cc1 | 55.8% (active)
Oc1ccccc1/C=N/Nc1cc(N2CCCC2)nc(N2CCCC2)n1 | 52% (active)
Clc1cccc(-c2ccc(/C=N/n3cnnc3)o2)c1Cl | 1.1% (inactive)
CCOC(=O)Cn1cc(C(=O)c2cccs2)c2ccccc21 | 5.6% (inactive)
O=C(Nc1ccc(Cl)cn1)c1ccc(-c2cc(Cl)ccc2Cl)o1 | -2.7% (inactive)
CCn1c(CSCc2ccc(Cl)cc2)n[nH]c1=S | -10.7% (inactive)
COc1cc(C2C(C#N)=C(N)OC3=C2C(=O)CC(C)(C)C3)c([N+](=O)[O-])cc1OC (stereo unspecified) | 49.6% (inactive)
Cc1ccc(C(=O)Nc2ccc(Br)cc2)cc1S(=O)(=O)Nc1ccccn1 | 3.7% (inactive)
CC(=O)c1cccc(NC(=O)CCS(=O)(=O)c2cccc3nsnc23)c1 | -33.5% (inactive)
COC(=O)c1ccc2c(c1)NC(=O)CS2 | -9.2% (inactive)
COc1ccc(OCC(=O)N2CCN(c3cccc(C(F)(F)F)c3)CC2)cc1 | 15.4% (inactive)
O=C(NC(Cc1c[nH]c2ccccc12)C(=O)NCCCN1CCOCC1)c1cccs1 (stereo unspecified) | 11.4% (inactive)
COc1ccc(N2CCC(CNC(=S)Nc3cccc(OC)c3)C2)cc1 (stereo unspecified) | 45.4% (inactive)
COc1cc(CNc2ccc(O)cc2)cc(Br)c1OCc1ccccc1F | 57.4% (active)
COc1ccc(C(=O)CCNc2ccc3c(c2)OCCO3)cc1 | 58% (active)
O=C(c1cccc(F)c1F)N1CCCC1 | -8.2% (inactive)
COc1cc(/C=C(\C#N)C(=O)c2c(C)[nH]c3ccccc23)cc(OC)c1OC | 10.2% (inactive)
Cc1ccc(N2CCN(C(=O)c3cc(C(=O)c4ccccc4C)c[nH]3)CC2)c(C)c1 | 16.7% (inactive)
O=c1[nH]c2ccccc2n2cnnc12 | -5.9% (inactive)
Oc1ccc2cc(Br)ccc2c1CN1CCCC1 | 43.2% (inactive)
CCCCNC(=O)c1onc(CSc2ccccc2F)c1C(=O)O | -0.1% (inactive)

SMILES | inhibition
O=C(O)C1=C[C@@H](c2csc3ccccc23)C[C@@H](OCCCCO)O1 | 1.5% (inactive)
Cc1cc(C(F)(F)F)nn1C(=O)c1cccnc1Cl | 6.5% (inactive)
CN1CCN(C(=O)c2cc(-c3ccco3)on2)CC1 | -11% (inactive)
COc1ccc(-n2cc(CNCCCn3ccnc3)c(-c3ccccc3Cl)n2)cc1 | 1.9% (inactive)
O=C1C2C3C=CC(C3)C2C(=O)N1/N=C/c1ccc(-c2ccccc2[N+](=O)[O-])o1 (stereo unspecified) | 51.5% (active)
CCOC(=O)C1=C(C)N(C)C(=O)NC1c1c(C)nn(-c2ccc(C)cc2)c1Cl (stereo unspecified) | -4% (inactive)
CN1/C(=N\O)c2cccc3cccc1c23 | 42.5% (inactive)
CNc1cccc2c1C(=O)c1ccccc1C2=O | 24.4% (inactive)
O=C(ONc1ccc(N=NC(=O)c2ccccc2O)cc1)c1ccccc1 | 22.9% (inactive)
NNC(=O)COc1ccccc1[N+](=O)[O-] | 4.8% (inactive)
CCOc1ccc(/C=C/[N+](=O)[O-])c2ccccc12 | 55.6% (active)
Cc1ccc(S(=O)(=O)N2CCCC2C(=O)Nc2nc3ccccc3s2)cc1 (stereo unspecified) | 17.6% (inactive)
Cc1cccc(-n2nc3c(c2NC(=O)c2ccc(Br)o2)CSC3)c1 | -0.5% (inactive)
CCOC(=O)c1cc2c(ccn2C)n1CC(=O)N1CCC(C)CC1 | 13.8% (inactive)
CC(C)Cc1ccc(/C=C/C(=O)N2CCCCC2)cc1 | 9.7% (inactive)
COc1ccc(/C=N/NC(=O)c2ccncc2)cc1[N+](=O)[O-] | -13.2% (inactive)
CSc1ccccc1NC(=O)C(=O)c1c[nH]c2ccccc12 | -2.7% (inactive)
COc1ccc(NC(=S)Nc2ncccc2C)cc1OC | 55.1% (active)
Cc1cccc(N2CCN(S(=O)(=O)c3cccc4nonc34)CC2C)c1 (stereo unspecified) | 26.5% (inactive)
COc1ccc(/C=N/Nc2nnc(C)n2N)cc1OC | 67.2% (active)
CC[n+]1ccc(/C=C/c2ccc(N(C)C)cc2)c2ccccc21 | -4.8% (inactive)
Nc1ccc2c(C(F)(F)F)cc(C(F)(F)F)nc2n1 | 53.7% (active)
Brc1ccc(-c2ccc(/C=N/Nc3nc(N4CCOCC4)nc(N4CCOCC4)n3)o2)cc1 | 5.4% (inactive)
CC1OC(Nc2ccc(N=Nc3ccccc3)cc2)C(O)C(O)C1O (stereo unspecified) | 8.3% (inactive)
